The values that follow come from PubChem BioAssay (NCI).

The panel holds about 83,000 compounds, 20% with a hit somewhere; the sample as a whole holds those more often.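 Cells were grown in 96-well plates and exposed to the test compound at a single concentration for 48 hours; results are reported as percent growth, with values below 10 considered active.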 Values without a mark were called inactive. Active and inactive are the calls of the source.

The experiment relates to LOX IMVI melanoma. Nature of the experiment: NCI-60 one-dose screen, 48 h (100 = growth as untreated, 0 = no growth, -100 = all killed). As to conditions: 10 µM unless noted.
Regarding `CCNC(=O)CCCCC(=O)c1c(C)[nH]c(/C=C2\N=C(c3ccc[nH]3)C=C2OC)c1C`, the growth is -56.9% (active).
Under `CC(=O)OCC1OC(OCC2OC(OC(C)=O)C(OC(C)=O)C(OC(C)=O)C2OC(C)=O)C(OC(C)=O)C(OC(C)=O)C1OC(C)=O` (stereo not given) stands 95.7%; under `Clc1ccc([I+]c2ccc(Cl)cc2Cl)c(Cl)c1`, 10.5%.
Under `CCC(=O)Oc1cc(/C=C/C(=O)O[C@H]2C[C@H]3CN4CCc5c([nH]c6cc(OC)ccc56)[C@@H]4C[C@@H]3[C@@H](C(=O)OC)[C@@H]2OC)ccc1OC` stands 79.5%; under `COC1=CC(c2ccc[nH]2)=N/C1=C\c1[nH]c(C)c(C(=O)CCCCC(=O)NCc2ccccc2)c1C`, -56.3% (active).
Under `COc1ccc(-c2nnc(COc3ccc(NS(=O)(=O)c4ccc(OC)cc4)cc3F)o2)cc1` stands 86.3%.
Take `CN1CCN(c2ccc3cc(-c4nc5ccccc5[nH]4)c(=O)oc3c2)CC1`: the growth is 87.2%.
Next, `CCC1=C[C@@H]2CN(C1)Cc1c([nH]c3ccccc13)[C@@](C(=O)OC)(c1cc3c(cc1OC)N(C=O)[C@H]1[C@@](O)(C(=O)OC)[C@H](OC(C)=O)[C@]4(CC)[C@@H]5C[C@@H]5CN5CC[C@]31[C@@H]54)C2`: 7.6% (active); `O=S(=O)(c1ccccc1)n1ccc(-c2ccc3c(c2)CCO3)n1`: 85.2%; `COC1=CC(c2ccc[nH]2)=N/C1=C\c1[nH]c(C)c(CCCn2cc(CCCCCCCCC[C@@H]3Cc4cc(O)ccc4C4CC[C@]5(C)[C@@H](O)CC[C@H]5C43)nn2)c1C` (stereo not given in full): 13.4%.
